# Assay results taken from PubChem BioAssay (NCI).
# About 79,000 compounds went through this panel and 15% of them were active in at least one assay; those are over-represented in the sample as a whole. A number with no mark means an inactive call. Activity calls are given as the source filed them. No stated cut-off is given here; in the data, active means growth inhibition above about 70%; inactive means the rest.
# Columns and labels:
# [1] = NCI Yeast Anticancer Drug Screen. Data for the rad52 strain (AID 147);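 further: 0% = growth of vehicle-treated control cultures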; settings: S. cerevisiae rad52 mutant growth inhibition, stronger effect = higher value
# Outline: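 Genetically altered yeast (DNA damage repair defect) treated with compound; inhibition calculated relative to vehicle.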
# [2] = NCI Yeast Anticancer Drug Screen. Data for the wt1 strain (AID 149);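 further: 0% = growth of vehicle-treated wt1 cultures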; settings: S. cerevisiae wt1 strain (SPY 50644) growth inhibition, stronger effect = higher value
# Outline: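 Vehicle-normalised growth inhibition; strain wt1; compound exposure.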
# [3] = NCI Yeast Anticancer Drug Screen. Data for the rad50EPP+ strain (AID 151);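 further: 0% = growth of vehicle-treated control cultures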; settings: S. cerevisiae rad50 mutant strain, stronger effect = higher value
# Outline: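 Strain rad50EPP+; compound exposure; % growth inhibition vs vehicle.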
# [4] = NCI Yeast Anticancer Drug Screen. Data for the mgt1 strain (AID 153); settings: S. cerevisiae mgt1 mutant growth inhibition, stronger effect = higher value
# Outline: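 Read-out: yeast growth inhibition vs vehicle control. Strain mgt1, drawn from a panel altered in DNA damage repair or cell cycle control.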
# [5] = NCI Yeast Anticancer Drug Screen. Data for the rad50 strain (AID 155);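 further: 0% = growth of vehicle-only cultures of the same strain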; settings: S. cerevisiae rad50 strain growth inhibition, stronger effect = higher value
# Outline: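 A DNA repair-deficient yeast mutant serves as the test organism; compound-induced growth inhibition is calculated against vehicle-treated cells.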
# [6] = NCI Yeast Anticancer Drug Screen. Data for the mec2-1 strain (AID 157); settings: S. cerevisiae mec2-1 strain, stronger effect = higher value
# Outline: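 Cells of the genetically defined mec2-1 yeast strain are incubated with test compound. Inhibition of growth is calculated against vehicle-treated controls.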
# [7] = NCI Yeast Anticancer Drug Screen. Data for the rad14 strain (AID 159);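 further: 0% = growth of vehicle-treated control cultures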; settings: S. cerevisiae rad14 strain growth inhibition, stronger effect = higher value
# Outline: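 Vehicle-treated cultures served as the baseline for growth inhibition of a DNA repair-mutant yeast strain exposed to each compound.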
# [8] = NCI Yeast Anticancer Drug Screen. Data for the sgs1 mgt1 strain (AID 161);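 further: 0% = growth of cultures given vehicle only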; settings: S. cerevisiae sgs1 mgt1 strain, stronger effect = higher value
# Outline: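 Mutant yeast exposed to compound; growth scored against vehicle-only wells.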
# [9] = NCI Yeast Anticancer Drug Screen. Data for the CLN2oe strain (AID 163);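 further: 0% = growth of vehicle-only control cultures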; settings: S. cerevisiae CLN2oe strain, stronger effect = higher value
# Outline: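 Strain altered in cell-cycle control, incubated with compound; growth compared to solvent-treated controls.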
# [10] = NCI Yeast Anticancer Drug Screen. Data for the cln2 rad14 strain (AID 165);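 further: 0% = growth equal to vehicle treated cultures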; settings: S. cerevisiae cln2 rad14 strain, stronger effect = higher value
# Outline: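 The screen exposed genetically defined yeast (cln2 rad14) to test compounds and scored growth inhibition relative to vehicle-treated controls.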
# [11] = NCI Yeast Anticancer Drug Screen. Data for the bub3 strain (AID 167); settings: S. cerevisiae bub3 mutant strain, stronger effect = higher value
# Outline: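 Inhibition values come from growth of compound-treated mutant yeast normalised to vehicle-treated controls.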
# [12] = NCI Yeast Anticancer Drug Screen. Data for the wt2 strain (AID 169);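 further: 0% = growth of vehicle-treated yeast cultures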; settings: S. cerevisiae wt2 strain growth inhibition, stronger effect = higher value
# Outline: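 Steps: yeast strain treated with compound; growth recorded; inhibition calculated relative to cultures given vehicle alone.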
# [13] = NCI Yeast Anticancer Drug Screen. Data for the mlh1 strain (AID 171);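 further: 0% = growth of vehicle-treated control cultures of the same strain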; settings: S. cerevisiae mlh1 strain growth inhibition, stronger effect = higher value
# Outline: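 Yeast screen: mutant strain plus compound, growth scored against vehicle control wells.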
# [14] = NCI Yeast Anticancer Drug Screen. Data for the sgs1 strain (AID 173);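 further: 0% = growth of vehicle-only control cultures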; settings: S. cerevisiae sgs1 mutant, stronger effect = higher value
# Outline: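 Inhibition of yeast growth served as the measure. The mutant strain was treated with each compound, and growth was normalised to cultures receiving vehicle alone.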
# [15] = NCI Yeast Anticancer Drug Screen. Data for the mlh1 rad18 strain (AID 175); settings: S. cerevisiae mlh1 rad18 strain growth inhibition, stronger effect = higher value
# Outline: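 Compound-treated yeast growth, normalised to vehicle controls. Strain bears defined DNA repair mutations.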
# [16] = NCI Yeast Anticancer Drug Screen. Data for the rad18 strain (AID 177); settings: S. cerevisiae rad18 mutant growth inhibition, stronger effect = higher value
# Outline: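 Inhibition values reflect reduced yeast growth compared with vehicle-treated controls, using a strain engineered with a DNA damage repair defect.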
# [17] = at 5.0 µM (retest, dose inferred, filed as 0.5)
# [18] = at 50.0 µM (retest, dose inferred, filed as 5.0)
structure (smiles),measurement,setting,value
Oc1ccc(N=Nc2ccc(Cl)cc2)cc1,growth inhibition,[1]; at 1.2 µM,3%
same,growth inhibition,[1]; at 3.7 µM,23%
same,growth inhibition,[1]; at 11.0 µM,97% (active)
same,growth inhibition,[1]; at 33.0 µM,98% (active)
same,growth inhibition,[1]; at 100.0 µM,98% (active)
same,growth inhibition,[2]; at 1.2 µM,-2%
same,growth inhibition,[2]; at 3.7 µM,7%
same,growth inhibition,[2]; at 11.0 µM,52%
same,growth inhibition,[2]; at 33.0 µM,99% (active)
same,growth inhibition,[2]; at 100.0 µM,99% (active)
same,growth inhibition,[3]; at 1.2 µM,8%
same,growth inhibition,[3]; at 3.7 µM,12%
same,growth inhibition,[3]; at 11.0 µM,50%
same,growth inhibition,[3]; at 33.0 µM,98% (active)
same,growth inhibition,[3]; at 100.0 µM,97% (active)
same,growth inhibition,[4]; at 1.2 µM,-3%
same,growth inhibition,[4]; at 3.7 µM,4%
same,growth inhibition,[4]; at 11.0 µM,61%
same,growth inhibition,[4]; at 33.0 µM,99% (active)
same,growth inhibition,[4]; at 100.0 µM,99% (active)
same,growth inhibition,[5]; at 1.2 µM,1%
same,growth inhibition,[5]; at 3.7 µM,30%
same,growth inhibition,[5]; [17],-27%
same,growth inhibition,[5]; at 11.0 µM,94% (active)
same,growth inhibition,[5]; at 33.0 µM,99% (active)
same,growth inhibition,[5]; [18],99% (active)
same,growth inhibition,[5]; at 50.0 µM,99.5% (active)
same,growth inhibition,[5]; at 100.0 µM,98% (active)
same,growth inhibition,[6]; at 1.2 µM,8%
same,growth inhibition,[6]; at 3.7 µM,15%
same,growth inhibition,[6]; [17],-13%
same,growth inhibition,[6]; at 11.0 µM,90% (active)
same,growth inhibition,[6]; at 33.0 µM,99% (active)
same,growth inhibition,[6]; [18],98% (active)
same,growth inhibition,[6]; at 50.0 µM,98.2% (active)
same,growth inhibition,[6]; at 100.0 µM,99% (active)
same,growth inhibition,[7]; at 1.2 µM,2%
same,growth inhibition,[7]; at 3.7 µM,7%
same,growth inhibition,[7]; at 11.0 µM,60%
same,growth inhibition,[7]; at 33.0 µM,99% (active)
same,growth inhibition,[7]; at 100.0 µM,98% (active)
same,growth inhibition,[8]; [17],-10%
same,growth inhibition,[8]; [18],99% (active)
same,growth inhibition,[8]; at 50.0 µM,98.7% (active)
same,growth inhibition,[9]; at 1.2 µM,25%
same,growth inhibition,[9]; at 3.7 µM,45%
same,growth inhibition,[9]; at 11.0 µM,97% (active)
same,growth inhibition,[9]; at 33.0 µM,99% (active)
same,growth inhibition,[9]; at 100.0 µM,99% (active)
same,growth inhibition,[10]; [17],-6%
same,growth inhibition,[10]; [18],99% (active)
same,growth inhibition,[10]; at 50.0 µM,99.5% (active)
same,growth inhibition,[11]; at 1.2 µM,57%
same,growth inhibition,[11]; at 3.7 µM,65%
same,growth inhibition,[11]; [17],81% (active)
same,growth inhibition,[11]; at 11.0 µM,94% (active)
same,growth inhibition,[11]; at 33.0 µM,99% (active)
same,growth inhibition,[11]; [18],99% (active)
same,growth inhibition,[11]; at 50.0 µM,99.2% (active)
same,growth inhibition,[11]; at 100.0 µM,99% (active)
same,growth inhibition,[12]; at 1.2 µM,-1%
same,growth inhibition,[12]; at 3.7 µM,5%
same,growth inhibition,[12]; at 11.0 µM,93% (active)
same,growth inhibition,[12]; at 33.0 µM,99% (active)
same,growth inhibition,[12]; at 100.0 µM,99% (active)
same,growth inhibition,[13]; at 1.2 µM,4%
same,growth inhibition,[13]; at 3.7 µM,2%
same,growth inhibition,[13]; at 11.0 µM,77% (active)
same,growth inhibition,[13]; at 33.0 µM,99% (active)
same,growth inhibition,[13]; at 100.0 µM,99% (active)
same,growth inhibition,[14]; at 1.2 µM,0%
same,growth inhibition,[14]; at 3.7 µM,7%
same,growth inhibition,[14]; at 11.0 µM,87% (active)
same,growth inhibition,[14]; at 33.0 µM,99% (active)
same,growth inhibition,[14]; at 100.0 µM,98% (active)
same,growth inhibition,[15]; [17],6%
same,growth inhibition,[15]; [18],99% (active)
same,growth inhibition,[15]; at 50.0 µM,99.4% (active)
same,growth inhibition,[16]; at 1.2 µM,0%
same,growth inhibition,[16]; at 3.7 µM,3%
same,growth inhibition,[16]; at 11.0 µM,77% (active)
same,growth inhibition,[16]; at 33.0 µM,99% (active)
same,growth inhibition,[16]; at 100.0 µM,97% (active)
